Assay results published in the supplement of paper PMC4840960.
Counter-ions that a name gives are not always drawn. ± gives the standard deviation of the averaged measurements.

Legend:
[1] = tested on: E18 rat cortical neuron-glia co-culture; assay: fiber score / MBP score (myelination specific beyond OL differentiation) (ratio); higher = more myelination-specific MBP alignment; settings: treatment time: 8 days (DIV5-DIV13)
In short: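 Reported values are fiber score (continuous MBP fiber length per Olig2+ nucleus) divided by MBP score (thresholded MBP area × intensity per Olig2+ nucleus). They come from primary E18 rat cortical co-cultures treated with library compounds at 1 or 5 µM in myelination medium from DIV5 to DIV13, then fixed in 4 % paraformaldehyde, immunostained for MBP and Olig2 with DAPI, and analysed over four 10X fields per well in duplicate wells.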

[2] = tested on: E18 rat cortical neuron-glia co-culture; assay: myelination (MBP fiber length per Olig2+ nucleus), % of 1 µM DAPT response (DMSO = 0) (% of DAPT); higher = more myelination, active = 50 or more; settings: treatment time: 8 days (DIV5-DIV13)
In short: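 Rat cortical co-cultures from E18 tissue were dissociated with papain and plated at 20,000 cells/well on 96-well plates coated with poly-d-lysine/laminin. From DIV5 to DIV13, library compounds were added at 1 or 5 µM in myelination medium. After fixation in 4 % paraformaldehyde, cultures were immunostained for MBP and Olig2 and counterstained with DAPI, and four 10X fields were analysed in each of duplicate wells. The myelination value is the length of continuous straight MBP fibers per Olig2+ nucleus, normalised so that 0.1 % DMSO is 0 and a 1 µM positive control is 100.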

Compound | fiber score / MBP score ([1]; 1 µM) | fiber score / MBP score ([1]; 5 µM) | myelination ([2]; 1 µM) | myelination ([2]; 5 µM)
CC(C)c1nc(CN(C)C(=O)N[C@H](C(=O)N[C@@H](Cc2ccccc2)C[C@H](O)[C@H](Cc2ccccc2)NC(=O)OCc2cncs2)C(C)C)cs1 [Ritonavir] | 0.549 | 0.623 | -20.5 (inactive) | -13.2 (inactive)
C[C@@H]1C[C@H]2[C@@H]3C[C@H](F)C4=CC(=O)C(Cl)=C[C@]4(C)[C@@]3(F)[C@@H](O)C[C@]2(C)[C@@]1(O)C(=O)CO [Halometasone hydrate] | 0.566 | 0.394 | -20.7 (inactive) | -30.1 (inactive)
CCN(CC)CC1CCCCN1CC(=O)N1c2ccccc2C(=O)Nc2cccnc21 (stereo not drawn) [Otenzepad] | 0.774 | 0.692 | -9.61 (inactive) | -15.6 (inactive)
OCc1cccnc1 [Nicotinyl Alcohol] | 0.641 | 0.687 | -10.3 (inactive) | -10.1 (inactive)
O=C(C1CCCCC1)N1CC(=O)N2CCc3ccccc3C2C1 (stereo not drawn) [Praziquantel] | 1.03 | 0.947 | 7.75 (inactive) | -1.87 (inactive)
Nc1nc(=O)c2nc(CNc3ccc(C(=O)N[C@@H](CCC(=O)O)C(=O)O)cc3)cnc2[nH]1 [Folic acid] | 0.994 | 0.627 | -5.35 (inactive) | -17.3 (inactive)
CC1(C)S[C@@H]2[C@H](/N=C/N3CCCCCC3)C(=O)N2[C@H]1C(=O)O [Amdinocillin] | 0.728 | 0.866 | -21.5 (inactive) | -5.42 (inactive)
NCC(=O)CCC(=O)O [Aminolevulinic Acid] | 1.11 | 1.44 | 0.461 (inactive) | 39.4 (inactive)
COc1cc(OC)c(C(=O)CCCN2CCCC2)c(OC)c1 [Buflomedil] | 0.901 | 0.768 | -13.2 (inactive) | -13.3 (inactive)
CNC[C@H](O)c1ccc(O)c(O)c1 [Epinephrine] | 0.884 | 3.29 | 2.28 (inactive) | 38.8 (inactive)
CNS(=O)(=O)Cc1ccc2[nH]cc(CCN(C)C)c2c1 [Sumatriptan] | 0.873 | 0.861 | -5.51 (inactive) | -5.9 (inactive)
Cc1nc(=O)c2cc(CN(C)c3ccc(C(=O)N[C@@H](CCC(=O)O)C(=O)O)s3)ccc2[nH]1 [Raltitrexed] | 1.33 | 1.67 | 177 | 591 (active)
CC(C)NCC(O)COc1cccc2ccccc12 (stereo not drawn) [Propranolol] | 1.55 | 0.95 | 9.85 (inactive) | 1.55 (inactive)
CN(C)CCCC1(c2ccc(F)cc2)OCc2cc(C#N)ccc21 (stereo not drawn) [Citalopram] | 0.773 ± 0.29 | 0.571 ± 0.19 | -18.2 (inactive) | -19 (inactive)
CC(=O)OCC(=O)NCCCOc1cccc(CN2CCCCC2)c1 [Roxatidine acetate] | 0.727 | 0.706 | -10.7 (inactive) | -14.2 (inactive)
CC(=O)Nc1nnc(S(N)(=O)=O)s1 [Acetazolamide] | 0.846 | 0.99 | -4.45 (inactive) | -1.11 (inactive)
NS(=O)(=O)Cc1noc2ccccc12 [Zonisamide] | 0.789 | 0.799 | -33.9 (inactive) | -30.8 (inactive)
CCCc1nc2c(C)cc(-c3nc4ccccc4n3C)cc2n1Cc1ccc(-c2ccccc2C(=O)O)cc1 [Telmisartan] | 0.729 | 0.799 | -7.37 (inactive) | 2.94 (inactive)
CCN(CC)CC(=O)Nc1c(C)cccc1C [Lidocaine] | 0.745 | 0.698 | -26.3 (inactive) | -24.5 (inactive)
CNCCC=C1c2ccccc2CCc2ccccc21 [Nortriptyline] | 0.847 | 1.93 | -1.74 (inactive) | 54.7 (active)
CCN(CC)CC#CCOC(=O)C(O)(c1ccccc1)C1CCCCC1 (stereo not drawn) [Oxybutynin] | 0.964 | 0.547 | 9.59 (inactive) | -5.69 (inactive)
O=C1C(CC[S+]([O-])c2ccccc2)C(=O)N(c2ccccc2)N1c1ccccc1 (stereo not drawn) [Sulfinpyrazone] | 1.18 | 0.857 | -0.801 (inactive) | -7.44 (inactive)
CNCC[C@@H](Oc1ccccc1C)c1ccccc1 [Atomoxetine] | 0.774 | 0.721 | -18.6 (inactive) | -17.2 (inactive)
COc1ccc2[nH]c([S+]([O-])Cc3ncc(C)c(OC)c3C)nc2c1 (stereo not drawn) [Omeprazole] | 0.656 | 0.73 | -8.06 (inactive) | -4.44 (inactive)
CC[C@H](C)C(=O)O[C@H]1C[C@@H](C)C=C2C=C[C@H](C)[C@H](CC[C@@H]3C[C@@H](O)CC(=O)O3)[C@H]21 [Lovastatin] | 2.07 | 6.02 | -6.08 (inactive) | 1.23 (inactive)
CN1CCN(CCCN2c3ccccc3Sc3ccc(Cl)cc32)CC1 [Prochlorperazine] | 0.297 | 1.56 | -45.4 (inactive) | -29.6 (inactive)

Compound | fiber score / MBP score ([1]; 1 µM) | fiber score / MBP score ([1]; 5 µM) | myelination ([2]; 1 µM) | myelination ([2]; 5 µM)
C[C@]12C[C@H](O)[C@H]3[C@@H](CCC4=CC(=O)CC[C@@]43C)[C@@H]1CC[C@@H]2C(=O)CO [Corticosterone] | 0.706 | 0.702 | -7.15 (inactive) | -4.49 (inactive)
OCCOCCN1CCN(C(c2ccccc2)c2ccc(Cl)cc2)CC1 (stereo not drawn) [Hydroxyzine pamoate salt] | 0.154 | 0.28 | -6.65 (inactive) | -24.4 (inactive)
CC(C[N+](C)(C)C)OC(N)=O (stereo not drawn) [Bethanechol] | 0.372 | 0.379 | -14.3 (inactive) | -14.6 (inactive)
C/C=C1\[C@H]2C=C(C)C[C@]1(N)c1ccc(=O)[nH]c1C2 [Huperzine A] | 1.07 | 0.872 | 8.16 (inactive) | -5.77 (inactive)
Cc1ncc([N+](=O)[O-])n1CC(C)O (stereo not drawn) [Secnidazole] | 0.462 | 0.618 | -31.6 (inactive) | -18.7 (inactive)
CC(N/C(=N\C#N)Nc1ccncc1)C(C)(C)C (stereo not drawn) [Pinacidil] | 0.981 | 0.451 | 2.9 (inactive) | -19.7 (inactive)
CCCCC1=NC2(CCCC2)C(=O)N1Cc1ccc(-c2ccccc2-c2nnn[nH]2)cc1 [Irbesartan] | 0.679 | 0.752 | -12.8 (inactive) | -10.8 (inactive)
CC(=O)O[C@@]12CO[C@@H]1C[C@H](O)[C@@]1(C)C(=O)[C@H](O)C3=C(C)[C@@H](OC(=O)[C@H](O)[C@@H](NC(=O)OC(C)(C)C)c4ccccc4)C[C@@](O)([C@@H](OC(=O)c4ccccc4)[C@H]21)C3(C)C [Docetaxel] | 1.59 | 1.62 | 263 (active) | 257 (active)
C[C@]12C=CC(=O)C=C1CC[C@@H]1[C@@H]2[C@@H](O)C[C@@]2(C)[C@H]1CC[C@]2(O)C(=O)CO [Prednisolone] | 0.693 | 0.923 | -6.4 (inactive) | 0.38 (inactive)
Cc1[nH]cnc1CN1CCc2c(c3ccccc3n2C)C1=O [Alosetron] | 0.768 | 0.974 | -18.2 (inactive) | -2.39 (inactive)
O=c1cnn([C@@H]2O[C@H](CO)[C@@H](O)[C@H]2O)c(=O)[nH]1 [Azauridine] | 0.944 | 0.453 | -6.45 (inactive) | -26.1 (inactive)
O=C(O)c1cc(/N=N/c2ccc(S(=O)(=O)Nc3ccccn3)cc2)ccc1O [Sulfasalazine] | 0.823 | 1.17 | -11.7 (inactive) | 1.71 (inactive)
C#C[C@]1(O)CC[C@H]2[C@@H]3CCC4=CC(=O)CC[C@@H]4[C@H]3CC[C@@]21C [Norethindrone] | 0.894 | 0.877 | -8.89 (inactive) | -10.7 (inactive)
O=C(CCCN1CC=C(n2c(=O)[nH]c3ccccc32)CC1)c1ccc(F)cc1 [Droperidol] | 0.863 | 0.601 | -4.1 (inactive) | -16.6 (inactive)
CNCC[C@H](Oc1cccc2ccccc12)c1cccs1 [Duloxetine] | 0.73 ± 0.064 | 0.881 ± 0.45 | -25.8 (inactive) | -33.2 (inactive)
COc1ccc(C2CNC(=O)C2)cc1OC1CCCC1 (stereo not drawn) [Rolipram] | 0.626 | 0.618 | -51.4 (inactive) | -53.6 (inactive)
O=C(O)CCc1nc(-c2ccccc2)c(-c2ccccc2)o1 [Oxaprozin] | 0.677 | 0.752 | -17 (inactive) | -14 (inactive)
Cn1cnc([N+](=O)[O-])c1Sc1ncnc2[nH]cnc12 [Azathioprine] | 0.762 | 0.822 | -10.3 (inactive) | -32.9 (inactive)
CC1=C(CC(=O)O)c2cc(F)ccc2/C1=C\c1ccc([S+](C)[O-])cc1 (stereo not drawn) [Sulindac] | 0.97 | 0.594 | -5.43 (inactive) | -16.6 (inactive)
CN(C)[C@@H]1C(O)=C(C(N)=O)C(=O)[C@@]2(O)C(O)=C3C(=O)c4c(O)ccc(Cl)c4[C@@H](O)[C@H]3C[C@@H]12 [Demeclocycline] | 0.946 | 0.666 | -3.29 (inactive) | -12.1 (inactive)
Cc1c(O)c(=O)ccn1C [Deferiprone] | 0.908 | 0.731 | -11.3 (inactive) | -23.2 (inactive)
NCCc1ccc(O)c(O)c1 [Dopamine] | 1.28 | 1.06 | 5.4 (inactive) | 0.308 (inactive)
CN(C)CCN(Cc1ccccc1)c1ccccn1 [Tripelennamine] | 0.67 | 0.588 | -35.6 (inactive) | -33.5 (inactive)
O=c1[nH]c(=O)n(C2CCCO2)cc1F (stereo not drawn) [Tegafur] | 0.967 | 0.729 | -11.7 (inactive) | 34.5 (inactive)
CCc1nc(N)nc(N)c1-c1ccc(Cl)cc1 [Pyrimethamine] | 1.86 | 2.19 | 398 (active) | 655 (active)
NS(=O)(=O)c1cc(C(=O)O)c(NCc2ccco2)cc1Cl [Furosemide] | 0.894 | 0.97 | -9.91 (inactive) | -6.31 (inactive)
